# Reference: PubChem BioAssay (EPA / NIEHS)
# Inconclusive results are not listed. Activity calls are given as the source filed them. The calls were made as follows: active = hit-call score of the fitted dose curve at least 0.9, where 1 is the maximum; inconclusive = response in the unintended direction; inactive = score below 0.9.
# Target: Retinoic acid receptor RXR-alpha (Homo sapiens) (UniProt P19793)
# Assay: ATG_RXRa_TRANS: Attagene TRANS-FACTORIAL HepG2 Assay for human Retinoid X Receptor alpha (RXRa) (AID 2283012)
# Description: ATG_TRANS is a cell-based, multiplexed-readout assay that uses HepG2, a human liver cell line, with measurements taken at 24 hours after chemical dosing in a 24-well plate.ATG_RXRa_TRANS is one of 30 assay component(s) measured or calculated from the ATG_TRANS assay. It is designed to make measurements of mRNA induction, a form of inducible reporter, as detected with fluorescence intensity signals by Reverse transcription polymerase chain reaction (RT-PCR) and Capillary electrophoresis technology.Data from the assay component ATG_RXRa_TRANS was analyzed into 1 assay endpoint. This assay endpoint, ATG_RXRa_TRANS, was analyzed in the positive analysis fitting direction relative to DMSO as the negative control and baseline of activity. Using a type of inducible reporter, measures of mRNA for gain-of-signal activity can be used to understand the reporter gene at the transcription factor-level as they relate to the gene RXRA. Furthermore, this assay endpoint can be referred to as a primary readout, because this assay has produced multiple assay endpoints where this one serves a reporter gene function. To generalize the intended target to other relatable targets, this assay endpoint is annotated to the nuclear receptor intended target family, where the subfamily is non-steroidal.
# Human liver HepG2 cells are transiently transfected with multiple reporter transcription units (MRTUs) in 6-well plates using FuGene 6 reagent (Roche; 3 ml FuGene/1 mg DNA). The MRTU constructs are regulated by a cis-regulating element (promoter). […] A major difference between the CIS and TRANS system is that in CIS activities of endogenous TFs are measured, whereas the TRANS assay evaluates changes in activities of exogenous, chimeric NR-Gal4 proteins. […] At the end of 24 hour incubation, total RNA was isolated using TriZol reagent (Invitrogen). The isolated RNA is then reverse-transcribed using oligo(dT) primer and Mo-MLV reverse transcriptase (Invitrogen) with DNAse I (Ambion) treatment for 30 min. The one-tenth of the produced cDNA was amplified by PCR using Taq DNA polymerase (Invitrogen) and two reporter sequence-specific primers. The PCR products were fluorescently labeled by primer extension with 6-arboxyfluorescein (6-FAM) 5'-labeled reporter sequence-specific primer (2 min at 95 C, 20 s at 68 C and 10 min at 72 C) and these products were digested with 5U of HpaI (New England Biolabs) for 2h at 37 C. The fragments were purified using Qiaquick PCR columns (Qiagen), analyzed on an ABI 3130xL genetic analyzer (Applied Biosystems) with peak positions identified by using a set of X-rhodamine (ROX)-labeled MapMarker1000 molecular weight standards (BioVentures). The raw capillary electrophoresis data was processed using Attagraph software (Attagene).
# Retinoic acid receptor RXR-alpha (Homo sapiens), sequence (P19793 whole entry, looked up): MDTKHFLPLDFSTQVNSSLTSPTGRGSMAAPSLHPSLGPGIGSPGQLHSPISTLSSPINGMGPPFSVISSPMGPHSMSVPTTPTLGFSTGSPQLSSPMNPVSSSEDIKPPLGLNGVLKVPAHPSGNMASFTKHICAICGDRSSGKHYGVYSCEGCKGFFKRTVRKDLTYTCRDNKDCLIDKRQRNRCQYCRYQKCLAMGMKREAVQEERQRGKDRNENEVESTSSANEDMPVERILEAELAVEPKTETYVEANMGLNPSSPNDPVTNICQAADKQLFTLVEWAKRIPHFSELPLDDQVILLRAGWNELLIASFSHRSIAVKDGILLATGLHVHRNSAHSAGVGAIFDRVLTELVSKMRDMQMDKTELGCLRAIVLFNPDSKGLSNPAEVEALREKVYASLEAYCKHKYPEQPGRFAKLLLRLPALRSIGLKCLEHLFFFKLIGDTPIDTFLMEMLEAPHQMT
Compound,outcome,AC50
BrCc1ccc(Br)cc1,inactive,–
C1CN2CCN1CC2,inactive,–
Clc1ccc(C(Cl)(Cl)Cl)cn1,inactive,–
CCOC(=O)Cc1ccccc1,inactive,–
CC(C)(c1ccc(O)c(-c2ccccc2)c1)c1ccc(O)c(-c2ccccc2)c1,inactive,–
O=CCCl,inactive,–
O=c1oc2ccccc2c(O)c1C(CC(O)c1ccc(-c2ccc(Br)cc2)cc1)c1ccccc1 (stereo not given),inactive,–
CC(C)(C)c1cc([N+](=O)[O-])cc(C(C)(C)C)c1O,–,26.7 µM (active)
COC(=O)c1cc(Oc2ccc(Cl)cc2Cl)ccc1[N+](=O)[O-],inactive,–
CC(C)(C)c1ccccc1O,–,100 µM (active)
CC(C)[C@H](C(=O)OC(C#N)c1cccc(Oc2ccccc2)c1)c1ccc(OC(F)F)cc1 (stereo not given in full),inactive,–
COc1nn(C(=O)NS(=O)(=O)c2ccccc2OC(F)(F)F)c(=O)n1C,inactive,–
O=C(O)c1cc(I)cc(I)c1I,inactive,–
C1CCC(C2CCCCC2)CC1,inactive,–
O=S1(=O)OC(c2cc(Br)c(O)c(Br)c2)(c2cc(Br)c(O)c(Br)c2)c2ccccc21,inactive,–
O=[N+]([O-])c1c2ccccc2cc2ccccc12,inactive,–
CC(C)C(C)(N)C#N (stereo not given),inactive,–
OC(c1ccc(Cl)cc1)(c1ccc(Cl)cc1)c1cccnc1,inactive,–
O=[N+]([O-])c1ccc(Nc2ccccc2)cc1,inactive,–
O=S1OC[C@@H]2[C@H](CO1)[C@]1(Cl)C(Cl)=C(Cl)[C@@]2(Cl)C1(Cl)Cl (stereo not given in full),inactive,–

Compound,outcome,AC50
C#CCOC(=O)/C=C(C)/C=C/CC(C)CCCC(C)C (stereo not given),–,14.1 µM (active)
Cc1c([N+](=O)[O-])c(C)c([N+](=O)[O-])c(C(C)(C)C)c1[N+](=O)[O-],–,9.15 µM (active)
Fc1cccc(Cl)c1CCl,inactive,–
Oc1ccc(Cc2ccc(O)cc2)cc1,inactive,–
CCCCOC(C)=O,inactive,–
Cc1cc(C)cc(C)c1,inactive,–
CN(N=O)c1ccc([N+](=O)[O-])cc1,inactive,–
CCOC(=O)CC(=O)CCl,inactive,–
O=C(N[C@H]1CN2CCC1CC2)c1ccc2c(c1)OCCO2,inactive,–
O=S(=O)(F)C(F)(F)C(F)(F)C(F)(F)C(F)(F)F,inactive,–
Cc1cccc(N=Nc2ccc(N(C)C)cc2)c1,inactive,–
O=[N+]([O-])c1cccc2ccccc12,inactive,–
CN(C)C(=S)S,inactive,–
C[C@@H]1O[C@@H](O[C@H]2C[C@@H](O)[C@]3(CO)[C@H]4[C@H](O)C[C@]5(C)[C@@H](C6=CC(=O)OC6)CC[C@]5(O)[C@@H]4CC[C@]3(O)C2)[C@H](O)[C@H](O)[C@H]1O,inactive,–
N#Cc1ccc(Cl)cc1,inactive,–
Cc1cc(SCc2sc(-c3ccc(C(F)(F)F)c(F)c3)nc2C)ccc1OCC(=O)O,inactive,–
CC(O)(CS(=O)(=O)c1ccc(F)cc1)C(=O)Nc1ccc(C#N)c(C(F)(F)F)c1 (stereo not given),inactive,–
COCC(=O)N(c1c(C)cccc1C)[C@H](C)C(=O)OC,inactive,–
CCC[CH2][Sn]([CH2]CCC)([CH2]CCC)[CH2]CCC,–,0.866 µM (active)
C=CC(Cl)CCl (stereo not given),inactive,–
